GDH-TPI counter-1 = inhibits GDH-TPI coupling enzymes, artifact for Mtb FBA screen; GDH-TPI coupled enzyme counterscreen, NADH absorbance; inhibition, % at 4.8 µM; hit rate 1.2% among 360,000; AID 588335; in the data active means inhibition above about 30%;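 further: 0% = DMSO wells and 100% = wells lacking the enzyme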
Mtb FBA inh = inhibits M. tuberculosis FBA enzyme; P9WQA3; purified M. tuberculosis FBA, fluorescence read-out; inhibition, % at 1 µM; hit rate 2.3% among 360,000; AID 588726;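 further: 0% = vehicle and 100% = reference inhibitor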
Target sequence (P9WQA3 whole entry, looked up): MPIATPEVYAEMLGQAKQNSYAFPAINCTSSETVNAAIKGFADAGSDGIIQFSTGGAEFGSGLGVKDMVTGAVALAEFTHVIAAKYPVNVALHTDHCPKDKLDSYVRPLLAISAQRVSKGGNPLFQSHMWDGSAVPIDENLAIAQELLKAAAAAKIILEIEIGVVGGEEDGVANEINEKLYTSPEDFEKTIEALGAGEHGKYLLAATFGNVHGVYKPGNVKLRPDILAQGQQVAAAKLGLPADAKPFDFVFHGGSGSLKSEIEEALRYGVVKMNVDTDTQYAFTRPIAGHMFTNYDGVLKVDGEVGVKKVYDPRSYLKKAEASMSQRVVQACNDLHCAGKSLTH
FadD28 FP inh = blocks FadD28 binding to the bisubstrate probe; fluorescence polarization; inhibition, % at 12.5 µM; hit rate 0.22% among 360,000; AID 588549; in the data active means inhibition above about 8.5%, passing the limit was not always enough; inconclusive means no clear call, values can overlap the other calls
BioA inh = blocks M. tuberculosis BioA enzyme activity | hit rate 0.096% among 360,000 | purified M. tuberculosis BioA enzyme, plate reader | AID 602481 | inhibition, % at 9.99 µM; in the data active means inhibition above about 40%; inconclusive means no clear call, values can overlap the other calls
SARS 3CLpro inh = SARS-CoV 3CLpro protease inhibition | AID 1706 | inhibition, % at 6 µM | recombinant SARS-CoV 3CLpro, quenched FRET peptide cleavage | P0C6X7 | hit rate 0.14% among 290,000; in the data active means inhibition above about 12%
Mtb FBA confirm = Mtb FBA inhibition, confirmed; inhibition, % at 1 µM; hit rate 78% among 5,600; purified M. tuberculosis FBA, fluorescence read-out; shares compounds with Mtb FBA inh;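 further: 0% = vehicle wells and 100% = reference inhibitor wells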
GDH-TPI counter-2 = counter-screen for M. tuberculosis FBA inhibitors: GDH-TPI coupled enzyme inhibition. hit rate 81% among 5,600. shares compounds with Mtb FBA inh. inhibition, % at 1 µM. GDH-TPI coupled enzyme counterscreen, fluorescence; in the data active means inhibition above about 10%
The depositor's hits bear a star; ? = inconclusive; nt = no result shown; + = active, no number. This is a sample that favours compounds with a hit; in the whole collection about 3.1% have one here. Unless noted, no stated cut-off is given here; in the data, active means inhibition above about 27%; inactive means the rest.

SMILES	GDH-TPI counter-1	Mtb FBA inh	FadD28 FP inh	BioA inh	SARS 3CLpro inh	Mtb FBA confirm	GDH-TPI counter-2
COc1c2ccoc2c(OC)c2oc(=O)ccc12	6.9	6.2	-1.0	1.0	nt	nt	nt
CCC(=O)N1C[C@@H](C)[C@@H](OC)CN(C)C(=O)c2ccc(NC(=O)C3CC3)cc2OC[C@H]1C	nt	nt	nt	3.7	nt	nt	nt
COc1ccc(-c2cc3nc(-c4ccccc4)cc(N4CCCC(O)C4)n3n2)cc1 (stereo not given)	-7.6	79.0*	-2.6	nt	2.8	9.6	-3.9
COc1ccc2nc(-c3ccccc3)cc(C(=O)OCC(=O)N3CC(C)OC(C)C3)c2c1 (stereo not given)	9.6	110.4*	-0.2	0.5	nt	38.1*	29.8*
CCc1ccn2cc(-c3ccc4c(c3)OCO4)nc2c1	12.6	91.3*	-1.3	9.6	-0.3	64.9*	43.2*
O=C(Nc1ncc(Cc2ccccc2)s1)C1=NCCN1	8.8	65.2*	-0.3	-1.0	-2.7	93.0*	77.3*
NC(=O)CSC1=Nc2ccccc2C2=NC(c3ccccc3)C(=O)N12 (stereo not given)	10.5	28.0*	-1.7	nt	4.5	50.9*	43.0*
C/C=C/c1ccc2c(c1)O[C@H](CN(C)C(=O)Nc1ccc(C(F)(F)F)cc1)[C@H](C)CN([C@@H](C)CO)S2(=O)=O	nt	nt	nt	-0.6	nt	nt	nt
Cc1nc(N2CCN(C)CC2)c2sc(=S)n(C)c2n1	16.8	1.9	-0.9	-2.1	2.4	nt	nt
Cc1ccccc1-c1ccc2c(c1)O[C@H](CN(C)Cc1ccc(C(=O)O)cc1)[C@@H](C)CN([C@@H](C)CO)S2(=O)=O	nt	nt	nt	3.2	nt	nt	nt
CN1CCN(C(=O)C[C@H]2CC[C@H]3[C@@H](COC[C@@H](O)CN3S(=O)(=O)c3cccc(Cl)c3)O2)CC1	nt	nt	nt	-0.5	nt	nt	nt
N=c1oc2cc(O)ccc2cc1C(=O)Nc1ccc(F)cc1	-2.0	90.5*	-2.2	-0.6	0.0	160.1*	133.7*
COc1ccc(C2C3=C(CC(C)(C)CC3=O)N(CC(=O)O)C3=C2C(=O)CC(C)(C)C3)cc1OC	14.4	-1.9	0.3	0.1	-6.8	nt	nt
O=C(O)c1ccccc1NCN1C(=O)C2CC=C(Cl)CC2C1=O (stereo not given)	0.0	39.8*	-0.1	-1.7	0.7	24.1	28.5*
COc1ccc(NC(=O)N(C)C[C@@H]2Oc3ccc(NC(=O)Cc4cn(C)c5ccccc45)cc3CC(=O)N([C@@H](C)CO)C[C@@H]2C)cc1	nt	nt	nt	-1.1	nt	nt	nt
c1ccc2c(-c3nc4ccccc4[nH]3)cccc2c1	0.4	107.3*	-4.7	nt	nt	79.7*	42.2*
COc1ccccc1-c1nc(-c2cccc(C)c2)no1	1.4	81.1*	-2.4	0.1	4.3	76.2*	53.6*
CN(C)c1ccc(C=NNc2ccccn2)c(Cl)c1	12.4	10.7	-0.9	nt	nt	nt	nt
Cc1nn(-c2ccccc2)c(C)c1/C=N/NC(=O)c1ccccc1NS(=O)(=O)c1cccs1	17.9	7.7	-0.2	nt	7.0	nt	nt
NS(=O)(=O)c1ccc(NC(=O)COC(=O)COc2ccc3ccccc3c2)cc1	5.0	42.3*	-3.3	-0.7	-0.2	55.5*	37.4*
CS(=O)(=O)c1ccc(-c2sc3cc4c(cc3c2C(=O)NN2CCOCC2)OCO4)cc1	37.1*	47.9*	-1.1	-3.1	nt	103.8*	85.2*
Nc1nonc1-c1nc2ccccc2n1CC(=O)Nc1ccccc1	21.5	-0.1	-4.4	-0.6	3.3	nt	nt
Cc1ccccc1/C=N/N=C1/NC(=O)CCS1	31.7*	29.0*	-3.5	nt	1.8	127.9*	90.3*
CCCOc1ccc(-c2cc(C(=O)NCC3CCCO3)c3ccccc3n2)cc1 (stereo not given)	13.9	28.0*	-0.4	-1.1	3.4	176.7*	153.6*
O=CNc1ccc2c3c(cccc13)-c1ccccc1-2	6.8	78.8*	0.3	-1.4	nt	69.5*	51.5*
SMILES	GDH-TPI counter-1	Mtb FBA inh	FadD28 FP inh	BioA inh	SARS 3CLpro inh	Mtb FBA confirm	GDH-TPI counter-2
Cc1cc(C)cc(N2CC(O)=C(c3nc4ccccc4c(=O)[nH]3)C2=N)c1	5.7	34.3*	-7.3	nt	7.0	2.6	0.3
COc1ccc(-c2cc(-c3cccnc3)c(C#N)c(N)n2)cc1	6.4	71.4*	-0.2	nt	-0.2	134.7*	105.7*
C[C@H](CO)N1C[C@H](C)[C@H](CN(C)CC2CC2)Oc2cc(-c3ccccc3F)ccc2S1(=O)=O	nt	nt	nt	0.5	nt	nt	nt
CC=Cc1ccc2n(c1=O)C[C@@H]1[C@@H](CO)[C@H](C(=O)Nc3ccccc3)N(CC3CC3)[C@H]21 (mixture of isomers)	nt	nt	nt	2.6	nt	nt	nt
Cc1ccc(OCC(=O)Oc2ccc(C(C)C)cc2)cc1	-13.1	29.5*	-2.5	2.7	0.2	183.1*	130.4*
O=C(C[C@@H]1CC[C@@H]2[C@H](COC[C@H](O)CN2Cc2cc(F)cc(F)c2)O1)NC1CCCC1	nt	nt	nt	0.4	nt	nt	nt
COc1ccc(-c2nc3ccc(C)cn3c2Cc2cccc(F)c2)cc1OC	nt	59.5*	-10.7	2.0	nt	66.4*	65.4*
CCCCC(=O)Nc1ccc2c(c1)nc1n2CCN(CCOC)C1	6.6	51.5*	-3.9	0.1	-4.6	16.3	12.3*
Cc1ccc2nc(-c3ccc(NC(=O)CCS(=O)(=O)c4ccccc4)cc3)sc2c1	3.1	44.5*	-3.0	nt	1.3	-5.7	-6.1
CNCc1cc(Cl)cc(OC)c1OC(C)C	0.0	65.0*	-1.1	nt	-0.7	78.9*	86.0*
O=C(Cc1ccccc1)Nc1ccc2c(c1)C(=O)N(CC1CCCO1)C2=O (stereo not given)	0.8	30.9*	-3.0	nt	-0.6	148.6*	98.6*
Cc1ccc(C)c(N(CC(=O)Nc2ccc(-c3nc4ccc(C)cc4s3)cc2)S(C)(=O)=O)c1	16.3	24.0	0.3	-1.5	-0.8	nt	nt
Cc1c(NC(=O)c2ccccc2N)cccc1C(=O)O	-0.6	14.1	-4.6	0.6	-6.0	nt	nt
Cc1c(O)c(CN2CCCCC2)cc2c1oc(=O)c1ccccc12	0.6	2.7	-0.7	nt	-2.8	nt	nt
CCN1CCSc2ccc(C(=O)NCc3ccccc3Br)cc21	14.8	59.2*	2.4	-1.3	2.0	0.8	-1.9
CCOc1ccc(C(=O)NCC(=O)OCC(=O)N2C(C)CCCC2C)cc1 (stereo not given)	6.2	2.3	-1.4	-0.4	7.2	nt	nt
COc1ccc(/C=N/NC(=O)C2C3CCCCC32C)cc1OC (stereo not given)	0.0	1.9	-1.1	nt	6.4	nt	nt
CCCN1C[C@@H](C)[C@H](OC)CN(C)C(=O)c2cc(NC(=O)COC)ccc2OC[C@@H]1C	nt	nt	nt	4.3	nt	nt	nt

Screening data: PubChem, several laboratories
